This is a sample that favours compounds with a hit; in the whole collection about 18% have one here.
RORgamma inh = ROR gamma (mouse) transcription inhibition. Drosophila S2 Gal4-RORgamma UAS-luciferase reporter, 20 h. P51450. Potency, µM (top dose mostly 53.6 µM), for the others: top-dose activity change, negative = inhibition, most hits filed as inhibitors. actives 5.4% (n = 310,000); further: potency means the concentration at half of the fitted maximal effect; nearly all actives have a fitted effect of over 60% in size
Target sequence (P51450 whole entry, looked up, the tested form may be a part): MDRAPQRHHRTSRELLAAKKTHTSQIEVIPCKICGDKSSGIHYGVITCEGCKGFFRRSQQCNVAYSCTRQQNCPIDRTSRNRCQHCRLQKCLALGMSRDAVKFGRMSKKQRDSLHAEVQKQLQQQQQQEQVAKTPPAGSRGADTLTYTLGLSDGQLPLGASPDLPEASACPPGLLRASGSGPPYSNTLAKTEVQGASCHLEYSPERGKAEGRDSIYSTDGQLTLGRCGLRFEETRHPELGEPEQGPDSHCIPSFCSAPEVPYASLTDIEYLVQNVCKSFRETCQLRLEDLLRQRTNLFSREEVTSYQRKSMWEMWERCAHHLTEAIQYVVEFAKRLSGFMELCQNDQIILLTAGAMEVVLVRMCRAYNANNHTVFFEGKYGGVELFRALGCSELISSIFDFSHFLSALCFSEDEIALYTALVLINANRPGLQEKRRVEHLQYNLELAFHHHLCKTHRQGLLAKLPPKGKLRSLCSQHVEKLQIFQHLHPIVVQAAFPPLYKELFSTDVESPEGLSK
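A Gal4/UAS one-hybrid system in insect cells: metallothionein-promoter Gal4–ROR gamma fusion plus Photinus luciferase reporter. Copper sulfate 700 uM final, 20 hr ambient incubation, luminescent detection after 10 min with reagent.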
DT40 TDP1 no CPT = qHTS for Inhibitors of human tyrosyl-DNA phosphodiesterase 1 (TDP1): qHTS in cells in absence of CPT. Potency, µM (highest dose often 46.2 µM), inactives show top-dose activity change, negative = growth inhibition, most hits filed as inhibitors. DT40 Tdp1-/- hTDP1 cells, no CPT, ATP luminescence, 48 h. AID 686978, 2013. actives 15% (n = 420,000); further: potency means the concentration at half of the fitted maximal effect; nearly all actives have a fitted effect of over 55% in size
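Compound effects on proliferation are scored in DT40 Tdp1-/-;hTDP1 cells in the absence of CPT. ATP levels (CellTiter-Glo luminescence) are recorded after a ≥48 hr, 37 °C incubation.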
VP16 counter = counter-screen for ROR gamma inhibitors: Gal4-VP16 reporter; AID 2546; actives 3.5% (n = 310,000); Potency, µM (series often up to 53.6 µM), inactives show top-dose activity, negative = inhibition, hits mostly inhibitors; Drosophila S2 Gal4-VP16 UAS-luciferase, luminescence, 20 h;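 further: Gal4-VP16 expression switched on by copper sulfate through the metallothionein promoter; potency means the concentration at half of the fitted maximal effect; nearly all actives have a fitted effect of over 50% in size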
LDHA inh = blocks human lactate dehydrogenase A; activity change, % (values are at about 110 or 230 µM); P00338; purified LDHA, NADH/diaphorase-resazurin fluorescence; active compounds read low; actives 0.15% (n = 480,000); in the data active means activity change below about -30%; inconclusive means mostly about -25% to -30%;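 further: plate controls were DMSO wells for no effect and wells without enzyme for full effect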
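Enzyme activity of human lactate dehydrogenase 5 (2 nM; 0.06 mM NADH, 0.2 mM pyruvate, 5 min, RT) is measured via a resazurin/diaphorase fluorescence readout of residual NADH.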
IL1B secr inh = blocks inflammasome-driven IL-1 beta release; THP-1 LPS/ATP IL-1B secretion, AlphaLISA, 16 h; active compounds read low; activity change, % at 57.5 µM; actives 4.7% (n = 360,000); AID 743279; in the data active means activity change below about -50%; inconclusive means mostly about -30% to -49%
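THP-1 cells pretreated 1 hr with compounds (up to 57.5 uM final), then stimulated with LPS (250 ng/mL final) plus ATP (1.25 mM final); secreted IL-1B measured by AlphaLISA after 16 hr, decreased signal indicating inhibition.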
DT40 TDP1 CPT = growth inhibition of DT40 Tdp1-/-;hTDP1 cells with camptothecin (screen for TDP1 inhibitors). chicken DT40 Tdp1-/-;hTDP1 cells + 20 nM CPT, ATP luminescence, 48 h. Potency, µM (doses to about 46.2 µM), for the others: at the top dose activity change, negative = growth inhibition, most hits filed as inhibitors. actives 12% (n = 420,000). AID 686979; further: potency means the concentration at half of the fitted maximal effect; nearly all actives have a fitted effect of over 55% in size
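Chicken DT40 Tdp1-/- cells complemented with human TDP1, 400 cells/well, exposed to compounds plus 20 nM camptothecin for at least 48 h at 37 C; viability read as ATP content by CellTiter-Glo luminescence.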
Starred values were filed as active, the others as inactive; u = inconclusive; x = no result given; [ ] = dose if it differs, or a comment. Unless noted, the call rests on the fitted dose curve; in most records, active means well fitted curve in the direction sought with a large enough effect; inconclusive means small, poorly fitted or top-dose-only effect, or another doubt; inactive means no such curve, though single readings can be large; an effect the other way counts as inactive or inconclusive. Unless noted, on the % scale 0 is the no-effect control and ±100 the full control effect.

SMILES	RORgamma inh	DT40 TDP1 no CPT	VP16 counter	LDHA inh	IL1B secr inh	DT40 TDP1 CPT
CCOC(=O)C1CCCCN1Cc1cccc(F)c1 (stereo unspecified)	-21.9%	0.7%	5.0%	-21.9	22.1	3.5%
FC(F)(F)c1cccc(C=Nc2cccc3c(N=Cc4cccc(C(F)(F)F)c4)cccc23)c1	x	x	x	16.1	x	x
COc1cc(C(=O)OCC(=O)NCCCc2ccccc2)ccc1OCC(C)C	u	14.4%	-22.2%	-6.8	17.3	-9.8%
COc1cccc(NC(=O)N(Cc2c[nH]c3ccccc23)C2CCCCCC2)c1	x	9.2µM*	x	4.4	x	11.6µM*
Cc1sc(/N=C/c2ccccc2Cl)c(C#N)c1C	x	x	x	-1.1	x	x
Cc1cc(C)c2sc(NC(=O)c3ccc([N+](=O)[O-])o3)nc2c1	5.01µM*	u	10µM*	3.0	u	u
C#CCNC(=O)CN1CCN(C(=O)C2CCCC2)CC1	x	x	x	7.1	x	x
Cc1ccc(N2C(=O)C3C4C=CC(CNC(=S)Nc5cccc(Cl)c5)(O4)C3C2=O)cc1 (stereo unspecified)	u	14.6µM*	12.6µM*	-3.7	3.5	u
COc1ccc(Nc2nc(C)nc3c2oc2ccccc23)c(OC)c1	-44.2%	-21.9%	u	2.5	50.8	-15.4%
O=C(NCC1COc2ccccc2O1)c1ccc(F)c(S(=O)(=O)N2CCOCC2)c1 (stereo unspecified)	x	u	x	-0.9	13.9	18.4µM*
CCCOc1ccc(C(=O)/C=C/c2cc(OC)c(OC)c(OC)c2)cc1	x	x	x	10.6	x	x
Cc1nc2nc(NCc3ccc(Cl)cc3)[nH]n2c(=O)c1CCC(=O)Nc1ccc2ccccc2c1	x	x	x	0.1	x	x
COc1ccc(C(=O)COC(=O)c2ccc(OC(F)F)c(OC)c2)c(OC)c1	x	x	x	5.0	x	x
O=C(c1cc2ccccc2oc1=O)N(c1ccccc1)C1C=CS(=O)(=O)C1 (stereo unspecified)	u	-18.6%	-0.9%	-7.3	-53.7*	-3.8%
O=C(CNC(=O)C(c1ccccc1)c1ccccc1)OCC(=O)c1cccs1	-0.4%	1.46µM*	-28.7%	-1.2	2.1	1.64µM*
N#Cc1ccsc1NC(=O)c1ccc(Cl)c([N+](=O)[O-])c1	-3.4%	2.31µM*	-0.6%	-3.5	u	2.91µM*
CCC(=O)NC1=C(C#N)C2(CCCC2)Cc2ccccc21	0.1%	-16.0%	2.5%	-5.5	1.8	23.7%
COc1ccc(NC(=O)CSC2=Nc3ccccc3C3=NC(C(C)C)C(=O)N23)cc1OC (stereo unspecified)	x	x	x	9.7	x	x
COc1ccc(NC(=O)c2oc3ccccc3c2NC(=O)c2ccco2)cc1	62.3%	18.4µM*	6.9%	-14.0	x	u
CCS(=O)(=O)N1CCN(c2cc3c(cc2[N+](=O)[O-])n(C)c(=O)n3C)CC1	1.0%	u	5.9%[10 µM]	-9.0	8.3	2.0%
COc1cc2ncnc(NCc3cccc(Cl)c3)c2cc1OC	10.0%	14.6µM*	-21.2%	-1.0	-24.6	14.6µM*
O=c1c(Cl)c(Nc2cccc(Cl)c2)cnn1-c1nc2ccccc2s1	u	u	-24.5%	3.6	-29.0	-38.7%
COc1ccc(S(=O)(=O)Nc2nc3ccccc3nc2Nc2cc(C)ccc2C)cc1	x	x	x	0.4	x	x
COc1cc(/C=N/Nc2snc(SC)c2C#N)cc(OC)c1OC	u	1.84µM*	u	3.6	-21.0	u
COc1cc(C(=O)Nc2nnc(CC(C)(C)C)s2)cc(OC)c1OC	x	u	x	-6.1	x	13µM*
C=CC[C@H](CC(=O)N(CCO)Cc1ccccc1)C(=O)N[C@@H](COC(=O)[C@@H](CC=C)Cc1ccc(F)cc1)Cc1c[nH]c2ccccc12	x	23.1µM*	x	0.9	u	16.4µM*
COc1ccc2nc(SCc3nc(N)nc(Nc4ccccc4)n3)[nH]c2c1	30.4%	16.4µM*	-12.8%	-1.3	-4.1	u
CC(C)C[C@H]1CN=C(Nc2ccccc2)N1CCC1CCCC1	-20.8%	23.1µM*	2.3%	-4.7	-24.2	u
Cc1cccnc1NC(=O)c1ccc(Cl)c(S(=O)(=O)N2CCCCCC2)c1	3.98µM*	u	u	5.7	0.0	-14.1%
Cc1ccc(C(NC(=O)c2ccccc2)C(Cl)(Cl)Cl)cc1 (stereo unspecified)	u	20.6µM*	-20.2%	-5.5	14.1	14.6µM*
